PubChem BioAssay AID743147 (Broad Institute, 2013)
The source made the active and inactive calls.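 The calls were made as follows: active = ATP luminescence loss from cell killing, with fitted half-maximal dose at or below the top valid tested dose; inconclusive = flat curve with partial loss of 30 to 70%, or poor fit; inactive = the rest.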

Assay: viability loss in HEK293T cells – cell-based, CellTiter-Glo luminescence, dry powder, set 5, cytotoxicity control, dose response (AID 743147)
Conditions: CellTiter-Glo ATP luminescence, 72 h; series mostly up to 26 µM

SMILES	outcome
CC(=O)Nc1ccc(C2=NNC(=O)C[C@H]2C)cc1[N+](=O)[O-]	inactive
COc1cc2c(cc1OC)-c1cc(=Nc3c(C)cc(C)cc3C)n(C)c(=O)n1CC2	inactive
CCN1N=C(c2ccc(N(CC)CC)cc2)[C@H](C)CC1=O	inactive
C[C@@H]1CC(=O)NN=C1c1ccc(N2CCOCC2)c(F)c1	inactive
C[C@@H]1CC(=O)NN=C1c1ccc(Cl)cc1	inactive
C[C@@H]1CC(=O)NN=C1c1ccc(C2CCCCC2)cc1	inactive
C[C@@H]1CC(=O)NN=C1c1ccc(N2CCOCC2)cc1	inactive
O=C1CN2Cc3c(ccc(Cl)c3Cl)N=C2N1	inactive
CCN(CC)c1ccc(C2=NNC(=O)CC2C)cc1[N+](=O)[O-] (stereo not drawn)	inactive
C[C@H]1CC(=O)NN=C1c1ccc(N2CCOCC2)c(F)c1	inactive
C[C@@H]1CC(=O)NN=C1c1ccc(F)c(F)c1	inactive
Cn1c(NC(=O)c2ccccc2)nc2ccccc21	inactive
C[C@@H]1CC(=O)NN=C1c1ccc(-c2cncnc2)cc1	inactive
